# Experimental data published in article PMC7862700, “An all-to-all approach to the identification of sequence-specific readers for epigenetic DNA modifications on cytosine”.
# What was measured:
# Experiment in all cases: DAPPL (digital affinity profiling via proximity ligation, sequencing); 10 mM Tris-HCl pH 7.5, 50 mM NaCl, 1 mM DTT, 4% glycerol, room temperature, 30 min; GST-TFs on glutathione beads, 16-mer random dsDNA library, 0.1% formaldehyde crosslink after washing; high values mean tight binding
# FLI1 = target: T1, FLI1 (Homo sapiens, UniProt Q01543 1-452); conditions: protein: recombinant; tags: N-terminal GST; dsDNA, one strand shown
# T1 sequence: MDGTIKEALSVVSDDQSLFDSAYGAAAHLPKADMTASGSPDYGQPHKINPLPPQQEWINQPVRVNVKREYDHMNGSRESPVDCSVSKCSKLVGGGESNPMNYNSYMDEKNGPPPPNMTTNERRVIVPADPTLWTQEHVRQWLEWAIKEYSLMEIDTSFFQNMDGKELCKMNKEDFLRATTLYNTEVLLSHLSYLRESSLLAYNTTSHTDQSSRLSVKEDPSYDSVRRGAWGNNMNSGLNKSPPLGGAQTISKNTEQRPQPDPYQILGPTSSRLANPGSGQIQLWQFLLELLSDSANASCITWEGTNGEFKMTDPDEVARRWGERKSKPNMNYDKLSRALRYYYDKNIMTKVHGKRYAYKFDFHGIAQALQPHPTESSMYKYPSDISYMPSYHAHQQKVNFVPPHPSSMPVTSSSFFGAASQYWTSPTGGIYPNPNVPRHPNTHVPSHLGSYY
# How it was run: (§1)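 Human transcription factors fused to GST were expressed in yeast, captured on glutathione beads, given DNA barcodes and pooled with a GST-only negative control. Pools were incubated with 200 nmole of a 16-mer random double-stranded DNA library in Tris/NaCl/DTT/glycerol buffer at room temperature for 30 min. They were then washed, crosslinked with 0.1% formaldehyde, proximity-ligated (BsaI/T4 ligase, 1 h, 37 °C), PCR-amplified and sequenced on an Illumina NextSeq500. Binding signal is each 6-mer's read frequency for a factor divided by its frequency for the GST control.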
# ELK1 = target: T2, ELK1 (Homo sapiens, UniProt P19419 1-428); conditions: protein: recombinant; tags: N-terminal GST; dsDNA, one strand shown
# T2 sequence: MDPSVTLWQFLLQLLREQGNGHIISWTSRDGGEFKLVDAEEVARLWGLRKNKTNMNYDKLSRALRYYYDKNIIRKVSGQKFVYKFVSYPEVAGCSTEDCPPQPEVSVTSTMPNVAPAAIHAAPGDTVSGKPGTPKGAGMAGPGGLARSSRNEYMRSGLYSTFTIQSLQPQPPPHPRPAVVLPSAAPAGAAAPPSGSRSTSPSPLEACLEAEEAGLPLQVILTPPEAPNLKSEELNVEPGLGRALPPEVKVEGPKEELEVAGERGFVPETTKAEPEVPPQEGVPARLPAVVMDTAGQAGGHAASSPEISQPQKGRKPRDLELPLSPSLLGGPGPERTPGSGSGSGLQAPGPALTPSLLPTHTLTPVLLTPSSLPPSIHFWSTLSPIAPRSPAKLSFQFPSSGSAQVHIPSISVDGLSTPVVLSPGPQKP
# How it was run: as §1
# GABPA = target: T3, GABPA (Homo sapiens, UniProt Q06546 1-454); conditions: protein: recombinant; tags: N-terminal GST; dsDNA, one strand shown
# T3 sequence: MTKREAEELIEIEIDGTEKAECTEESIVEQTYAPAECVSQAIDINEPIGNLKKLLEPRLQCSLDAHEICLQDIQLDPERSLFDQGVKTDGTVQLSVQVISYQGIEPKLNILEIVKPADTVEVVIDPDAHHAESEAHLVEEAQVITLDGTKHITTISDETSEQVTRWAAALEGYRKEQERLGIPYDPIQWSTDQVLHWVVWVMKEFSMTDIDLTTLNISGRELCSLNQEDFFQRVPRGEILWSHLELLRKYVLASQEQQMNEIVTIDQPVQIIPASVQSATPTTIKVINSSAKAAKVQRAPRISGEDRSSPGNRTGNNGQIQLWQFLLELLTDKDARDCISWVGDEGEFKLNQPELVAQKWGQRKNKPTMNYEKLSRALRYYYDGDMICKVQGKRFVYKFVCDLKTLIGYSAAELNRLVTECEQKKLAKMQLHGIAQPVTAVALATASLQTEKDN
# How it was run: as §1
# ERG = target: T4, ERG (Homo sapiens, UniProt P11308 1-479); conditions: protein: recombinant; tags: N-terminal GST; dsDNA, one strand shown
# T4 sequence: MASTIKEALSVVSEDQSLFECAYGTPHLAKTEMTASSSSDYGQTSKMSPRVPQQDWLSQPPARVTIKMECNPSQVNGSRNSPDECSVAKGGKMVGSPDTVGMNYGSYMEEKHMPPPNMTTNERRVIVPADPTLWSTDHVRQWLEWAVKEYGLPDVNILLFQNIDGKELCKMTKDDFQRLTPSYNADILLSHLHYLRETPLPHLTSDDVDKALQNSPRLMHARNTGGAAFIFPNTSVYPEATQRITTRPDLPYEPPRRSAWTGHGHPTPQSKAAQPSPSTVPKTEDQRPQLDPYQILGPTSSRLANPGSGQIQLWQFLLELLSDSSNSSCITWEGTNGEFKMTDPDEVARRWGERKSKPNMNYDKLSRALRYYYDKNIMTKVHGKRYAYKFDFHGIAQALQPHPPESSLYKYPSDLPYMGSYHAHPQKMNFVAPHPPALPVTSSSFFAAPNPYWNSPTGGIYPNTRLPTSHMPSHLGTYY
# How it was run: as §1
# ELF1 = ELF1 (Homo sapiens, UniProt P32519 1-619); conditions: protein: recombinant; tags: N-terminal GST; dsDNA, one strand shown
# How it was run: as §1
# EHF = target: T5, EHF (Homo sapiens, UniProt Q9NZC4 1-300); conditions: protein: recombinant; tags: N-terminal GST; dsDNA, one strand shown
# T5 sequence: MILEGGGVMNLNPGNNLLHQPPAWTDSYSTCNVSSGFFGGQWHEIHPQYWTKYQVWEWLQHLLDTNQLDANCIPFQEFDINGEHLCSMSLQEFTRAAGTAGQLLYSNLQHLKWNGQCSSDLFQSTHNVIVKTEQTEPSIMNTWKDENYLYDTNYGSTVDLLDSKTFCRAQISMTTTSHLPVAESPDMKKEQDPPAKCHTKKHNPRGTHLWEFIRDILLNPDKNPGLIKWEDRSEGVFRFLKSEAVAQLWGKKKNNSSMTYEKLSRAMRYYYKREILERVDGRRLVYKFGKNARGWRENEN
# How it was run: as §1
# SPI1 = SPI1 (Homo sapiens, UniProt P17947 1-270); conditions: protein: recombinant; tags: N-terminal GST; dsDNA, one strand shown
# How it was run: as §1
# SPIB = SPIB (Homo sapiens, UniProt Q01892 1-262); conditions: protein: recombinant; tags: N-terminal GST; dsDNA, one strand shown
# How it was run: as §1
# ELK3 = target: T6, ELK3 (Homo sapiens, UniProt P41970 1-407); conditions: protein: recombinant; tags: N-terminal GST; dsDNA, one strand shown
# T6 sequence: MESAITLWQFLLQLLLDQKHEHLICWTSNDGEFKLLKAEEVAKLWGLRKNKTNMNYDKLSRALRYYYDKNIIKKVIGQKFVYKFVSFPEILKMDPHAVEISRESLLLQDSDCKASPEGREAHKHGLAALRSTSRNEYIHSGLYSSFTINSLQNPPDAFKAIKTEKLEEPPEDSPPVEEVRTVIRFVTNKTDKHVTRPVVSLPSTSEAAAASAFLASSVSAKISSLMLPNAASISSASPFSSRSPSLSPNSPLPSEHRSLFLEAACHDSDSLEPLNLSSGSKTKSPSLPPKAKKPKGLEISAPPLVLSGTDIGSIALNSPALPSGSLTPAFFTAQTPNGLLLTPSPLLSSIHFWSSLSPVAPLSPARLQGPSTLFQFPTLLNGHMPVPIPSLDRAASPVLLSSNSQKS
# How it was run: as §1
# FEV = target: T7, FEV (Homo sapiens, UniProt Q99581 1-238); conditions: protein: recombinant; tags: N-terminal GST; dsDNA, one strand shown
# T7 sequence: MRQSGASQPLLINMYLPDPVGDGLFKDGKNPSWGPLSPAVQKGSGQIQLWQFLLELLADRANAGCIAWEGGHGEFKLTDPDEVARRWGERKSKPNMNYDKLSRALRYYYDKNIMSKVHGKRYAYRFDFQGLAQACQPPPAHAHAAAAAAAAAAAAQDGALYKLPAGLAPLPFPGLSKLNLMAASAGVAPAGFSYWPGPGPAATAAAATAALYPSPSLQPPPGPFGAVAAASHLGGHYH
# How it was run: as §1
# ETV5 = ETV5 (Homo sapiens, UniProt P41161 1-510); conditions: protein: recombinant; tags: N-terminal GST; dsDNA, one strand shown
# How it was run: as §1
# HSF1 = HSF1 (Homo sapiens, UniProt Q00613 1-529); conditions: protein: recombinant; tags: N-terminal GST; chain copies: 3; dsDNA, one strand shown
# How it was run: as §1
# SPIC = target: T8, SPIC (Homo sapiens, UniProt Q8N5J4 1-248); conditions: protein: recombinant; tags: N-terminal GST; dsDNA, one strand shown
# T8 sequence: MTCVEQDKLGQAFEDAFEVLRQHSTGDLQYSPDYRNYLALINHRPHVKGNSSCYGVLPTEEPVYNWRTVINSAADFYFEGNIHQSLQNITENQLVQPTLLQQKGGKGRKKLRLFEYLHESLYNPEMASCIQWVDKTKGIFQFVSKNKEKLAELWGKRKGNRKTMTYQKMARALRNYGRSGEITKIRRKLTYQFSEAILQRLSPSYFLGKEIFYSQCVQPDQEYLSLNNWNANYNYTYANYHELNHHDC
# How it was run: as §1
# ELF4 = ELF4 (Homo sapiens, UniProt Q99607 1-663); conditions: protein: recombinant; tags: N-terminal GST; dsDNA, one strand shown
# How it was run: as §1
# ELK4 = target: T9, ELK4 (Homo sapiens, UniProt P28324-2 1-405); conditions: protein: recombinant; tags: N-terminal GST; dsDNA, one strand shown
# T9 sequence: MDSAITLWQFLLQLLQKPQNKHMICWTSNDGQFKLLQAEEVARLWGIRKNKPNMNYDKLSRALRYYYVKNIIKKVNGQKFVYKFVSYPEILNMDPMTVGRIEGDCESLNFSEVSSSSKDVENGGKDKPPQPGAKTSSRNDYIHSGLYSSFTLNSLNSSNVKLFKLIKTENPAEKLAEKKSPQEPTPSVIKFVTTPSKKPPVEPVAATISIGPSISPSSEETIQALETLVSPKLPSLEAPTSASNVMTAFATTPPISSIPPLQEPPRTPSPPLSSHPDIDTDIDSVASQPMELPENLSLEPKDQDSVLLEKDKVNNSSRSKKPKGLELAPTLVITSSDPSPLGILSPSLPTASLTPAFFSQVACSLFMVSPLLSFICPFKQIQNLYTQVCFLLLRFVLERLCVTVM
# How it was run: as §1
# ETV2 = target: T10, ETV2 (Homo sapiens, UniProt O00321 1-342); conditions: protein: recombinant; tags: N-terminal GST; dsDNA, one strand shown
# T10 sequence: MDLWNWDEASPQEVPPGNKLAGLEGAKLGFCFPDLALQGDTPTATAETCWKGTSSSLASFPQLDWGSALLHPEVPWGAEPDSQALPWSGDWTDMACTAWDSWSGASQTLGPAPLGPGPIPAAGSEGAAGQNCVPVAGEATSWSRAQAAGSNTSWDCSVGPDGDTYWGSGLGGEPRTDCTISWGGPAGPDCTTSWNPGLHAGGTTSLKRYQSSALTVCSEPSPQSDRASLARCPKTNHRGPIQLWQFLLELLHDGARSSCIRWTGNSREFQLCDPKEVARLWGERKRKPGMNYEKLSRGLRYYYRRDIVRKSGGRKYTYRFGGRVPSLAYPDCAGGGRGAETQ
# How it was run: as §1
# ELF3 = target: T11, ELF3 (Homo sapiens, UniProt P78545 1-371); conditions: protein: recombinant; tags: N-terminal GST; dsDNA, one strand shown
# T11 sequence: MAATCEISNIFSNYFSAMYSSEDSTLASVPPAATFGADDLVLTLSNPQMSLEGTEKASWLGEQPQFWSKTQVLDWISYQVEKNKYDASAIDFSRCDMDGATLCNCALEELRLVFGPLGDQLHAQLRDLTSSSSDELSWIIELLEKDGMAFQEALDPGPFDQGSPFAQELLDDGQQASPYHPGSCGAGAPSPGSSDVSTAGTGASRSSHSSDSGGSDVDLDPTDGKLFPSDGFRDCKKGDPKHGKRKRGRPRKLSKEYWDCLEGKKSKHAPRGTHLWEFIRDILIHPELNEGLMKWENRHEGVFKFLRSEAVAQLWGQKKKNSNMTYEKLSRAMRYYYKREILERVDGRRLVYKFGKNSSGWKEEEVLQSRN
# How it was run: as §1
# CRX = CRX (Homo sapiens, UniProt O43186 1-299); conditions: protein: recombinant; tags: N-terminal GST; dsDNA, one strand shown
# How it was run: as §1
# ETV1 = ETV1 (Homo sapiens, UniProt P50549 1-477); conditions: protein: recombinant; tags: N-terminal GST; dsDNA, one strand shown
# How it was run: as §1
# Chain of SPIB (Q01892 whole entry): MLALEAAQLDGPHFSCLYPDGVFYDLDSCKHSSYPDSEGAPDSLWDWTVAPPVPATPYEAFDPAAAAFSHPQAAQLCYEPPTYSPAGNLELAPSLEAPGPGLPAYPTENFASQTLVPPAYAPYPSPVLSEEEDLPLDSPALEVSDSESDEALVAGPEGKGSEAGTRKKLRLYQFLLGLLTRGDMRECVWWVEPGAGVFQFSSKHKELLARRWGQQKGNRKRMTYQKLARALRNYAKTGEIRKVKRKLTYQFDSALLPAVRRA
# Chain of ELF1 (P32519 whole entry): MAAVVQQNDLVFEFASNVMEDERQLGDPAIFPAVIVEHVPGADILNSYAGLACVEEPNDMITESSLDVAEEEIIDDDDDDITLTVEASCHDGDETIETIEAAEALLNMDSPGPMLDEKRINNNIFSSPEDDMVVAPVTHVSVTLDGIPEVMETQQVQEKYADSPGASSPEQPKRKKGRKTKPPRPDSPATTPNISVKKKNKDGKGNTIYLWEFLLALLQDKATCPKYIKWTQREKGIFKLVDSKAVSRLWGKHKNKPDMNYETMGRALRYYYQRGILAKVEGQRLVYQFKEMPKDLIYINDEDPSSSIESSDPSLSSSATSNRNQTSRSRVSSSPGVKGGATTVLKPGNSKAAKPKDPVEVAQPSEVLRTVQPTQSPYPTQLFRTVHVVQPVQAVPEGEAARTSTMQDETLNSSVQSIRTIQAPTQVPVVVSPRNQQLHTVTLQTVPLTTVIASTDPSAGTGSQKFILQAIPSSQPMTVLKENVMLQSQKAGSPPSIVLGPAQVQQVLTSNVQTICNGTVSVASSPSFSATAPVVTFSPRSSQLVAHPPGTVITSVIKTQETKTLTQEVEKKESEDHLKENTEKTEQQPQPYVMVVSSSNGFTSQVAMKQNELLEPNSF
# Chain of HSF1 (Q00613 whole entry): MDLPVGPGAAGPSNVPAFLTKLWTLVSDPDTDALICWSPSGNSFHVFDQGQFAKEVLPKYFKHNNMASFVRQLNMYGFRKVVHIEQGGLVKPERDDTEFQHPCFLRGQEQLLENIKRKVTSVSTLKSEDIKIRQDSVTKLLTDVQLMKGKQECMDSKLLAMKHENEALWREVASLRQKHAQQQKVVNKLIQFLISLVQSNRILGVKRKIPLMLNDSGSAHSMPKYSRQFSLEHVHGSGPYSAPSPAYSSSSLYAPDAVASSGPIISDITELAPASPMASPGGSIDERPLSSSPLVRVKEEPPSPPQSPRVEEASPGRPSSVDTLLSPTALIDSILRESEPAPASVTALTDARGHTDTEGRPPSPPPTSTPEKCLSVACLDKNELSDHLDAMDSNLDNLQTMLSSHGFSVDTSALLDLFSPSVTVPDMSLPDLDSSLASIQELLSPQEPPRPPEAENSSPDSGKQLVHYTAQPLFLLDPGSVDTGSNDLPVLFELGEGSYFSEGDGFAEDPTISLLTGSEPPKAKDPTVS
# Chain of ETV1 (P50549 whole entry): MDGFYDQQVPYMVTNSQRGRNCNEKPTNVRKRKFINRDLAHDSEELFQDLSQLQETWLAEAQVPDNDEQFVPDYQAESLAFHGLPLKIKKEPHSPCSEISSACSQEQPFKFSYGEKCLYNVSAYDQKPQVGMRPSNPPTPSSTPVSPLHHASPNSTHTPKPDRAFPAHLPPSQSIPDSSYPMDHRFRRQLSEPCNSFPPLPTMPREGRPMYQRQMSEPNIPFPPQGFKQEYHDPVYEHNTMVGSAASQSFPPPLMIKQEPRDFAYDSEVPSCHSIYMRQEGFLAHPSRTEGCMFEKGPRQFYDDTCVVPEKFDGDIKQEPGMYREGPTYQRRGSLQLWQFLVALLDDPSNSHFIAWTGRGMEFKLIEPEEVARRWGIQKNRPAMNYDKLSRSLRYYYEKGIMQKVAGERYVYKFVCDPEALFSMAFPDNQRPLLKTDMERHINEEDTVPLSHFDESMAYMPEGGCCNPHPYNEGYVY
# Chain of ETV5 (P41161 whole entry): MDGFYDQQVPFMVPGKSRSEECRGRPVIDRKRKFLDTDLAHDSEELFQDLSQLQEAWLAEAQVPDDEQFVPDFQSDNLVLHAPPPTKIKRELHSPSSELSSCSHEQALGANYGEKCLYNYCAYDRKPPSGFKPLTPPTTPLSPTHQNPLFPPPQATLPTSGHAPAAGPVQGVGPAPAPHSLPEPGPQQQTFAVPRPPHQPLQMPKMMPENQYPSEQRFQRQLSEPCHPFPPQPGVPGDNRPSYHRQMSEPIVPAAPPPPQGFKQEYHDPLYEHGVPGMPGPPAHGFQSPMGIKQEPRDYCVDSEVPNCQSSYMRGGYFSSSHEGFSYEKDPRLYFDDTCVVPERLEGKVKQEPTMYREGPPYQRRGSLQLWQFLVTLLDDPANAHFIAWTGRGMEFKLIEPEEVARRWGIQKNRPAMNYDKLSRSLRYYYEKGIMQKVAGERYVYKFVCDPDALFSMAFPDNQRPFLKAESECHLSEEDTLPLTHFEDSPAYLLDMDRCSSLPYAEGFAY
# Chain of CRX (O43186 whole entry): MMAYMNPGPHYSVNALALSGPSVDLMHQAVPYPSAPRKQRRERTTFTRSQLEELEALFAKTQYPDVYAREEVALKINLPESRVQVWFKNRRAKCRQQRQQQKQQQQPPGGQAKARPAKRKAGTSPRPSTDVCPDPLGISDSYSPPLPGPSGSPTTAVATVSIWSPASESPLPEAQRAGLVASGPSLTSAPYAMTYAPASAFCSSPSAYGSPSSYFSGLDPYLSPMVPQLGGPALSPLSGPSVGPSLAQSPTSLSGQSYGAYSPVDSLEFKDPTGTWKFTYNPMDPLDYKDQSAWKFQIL
# Chain of ELF4 (Q99607 whole entry): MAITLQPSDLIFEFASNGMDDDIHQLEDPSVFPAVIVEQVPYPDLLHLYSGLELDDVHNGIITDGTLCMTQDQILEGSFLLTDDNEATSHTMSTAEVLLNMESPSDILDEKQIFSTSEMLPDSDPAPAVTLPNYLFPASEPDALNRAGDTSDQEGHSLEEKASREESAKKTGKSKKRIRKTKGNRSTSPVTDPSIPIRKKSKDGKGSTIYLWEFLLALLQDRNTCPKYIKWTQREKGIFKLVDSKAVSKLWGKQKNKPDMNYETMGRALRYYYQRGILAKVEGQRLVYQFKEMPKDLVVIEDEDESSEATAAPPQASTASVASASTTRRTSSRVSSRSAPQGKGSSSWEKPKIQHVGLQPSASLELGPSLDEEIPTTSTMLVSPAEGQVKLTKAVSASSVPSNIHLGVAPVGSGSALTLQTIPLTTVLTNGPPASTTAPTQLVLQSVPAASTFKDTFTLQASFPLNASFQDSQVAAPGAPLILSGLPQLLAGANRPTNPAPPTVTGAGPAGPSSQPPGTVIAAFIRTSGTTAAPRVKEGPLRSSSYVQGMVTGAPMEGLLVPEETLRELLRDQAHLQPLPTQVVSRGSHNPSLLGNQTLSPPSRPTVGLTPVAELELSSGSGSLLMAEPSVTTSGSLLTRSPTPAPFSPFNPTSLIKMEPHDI
sequence,measurement,setting,value
GAATGT,binding signal,FLI1,"1.14 fold enrichment (6-mer frequency, TF over GST control)"
same,binding signal,ELK1,"1.11 fold enrichment (6-mer frequency, TF over GST control)"
same,binding signal,GABPA,"1.12 fold enrichment (6-mer frequency, TF over GST control)"
same,binding signal,ERG,"1.08 fold enrichment (6-mer frequency, TF over GST control)"
same,binding signal,ELF1,"1.03 fold enrichment (6-mer frequency, TF over GST control)"
same,binding signal,EHF,"1.13 fold enrichment (6-mer frequency, TF over GST control)"
same,binding signal,SPI1,"1.07 fold enrichment (6-mer frequency, TF over GST control)"
same,binding signal,SPIB,"1.12 fold enrichment (6-mer frequency, TF over GST control)"
same,binding signal,ELK3,"1.06 fold enrichment (6-mer frequency, TF over GST control)"
same,binding signal,FEV,"1.07 fold enrichment (6-mer frequency, TF over GST control)"
same,binding signal,ETV5,"1.07 fold enrichment (6-mer frequency, TF over GST control)"
same,binding signal,HSF1,"1.88 fold enrichment (6-mer frequency, TF over GST control)"
same,binding signal,SPIC,"1.11 fold enrichment (6-mer frequency, TF over GST control)"
same,binding signal,ELF4,"1.07 fold enrichment (6-mer frequency, TF over GST control)"
same,binding signal,ELK4,"1.07 fold enrichment (6-mer frequency, TF over GST control)"
same,binding signal,ETV2,"1.03 fold enrichment (6-mer frequency, TF over GST control)"
same,binding signal,ELF3,"1.2 fold enrichment (6-mer frequency, TF over GST control)"
same,binding signal,CRX,"1.02 fold enrichment (6-mer frequency, TF over GST control)"
same,binding signal,ETV1,"1.03 fold enrichment (6-mer frequency, TF over GST control)"
